Reference: PubChem BioAssay AID430 (Sanford-Burnham Center for Chemical Genomics, 2006)
The campaign covered roughly 63,000 compounds. About 1,100 (1.7%) were called active. For the sample, actives were picked, then their nearest neighbours and some compounds at random. Results with a measured potency or affinity are listed apart. A number with no mark means an inactive call. No stated cut-off is given here; in the data, active means cytotoxicity above about 50%; inactive means the rest.

Test: cytotoxicity in HPDE-C7 cells, cell-based, fluorescence, HTS (AID 430);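 further: cells exposed to compound for 48 hours before viability readout; 0% = vehicle and 100% = reference cytotoxic drug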
Conditions: HPDE-C7 pancreatic duct cells viability, at 10 µM, hits give high values

Row | SMILES | cytotoxicity
1 | CCC(=O)Nc1nnc(SCC(=O)Nc2ccc(F)cc2)s1 | 2.1%
2 | COc1ccc(-c2cc(C(F)(F)F)nc(SCC(=O)Nc3cc(C)on3)n2)cc1 | -21.7%
3 | FC(F)(F)c1cccnc1N1CCN(c2ncnc3nc[nH]c23)CC1 | -5.7%
4 | CCOC(=O)CC(=O)CSc1nc2sc(C)cc2c(=O)n1Cc1ccco1 | -13.3%
5 | O=C(CC(SCCO)c1ccc2c(c1)OCO2)c1cccs1 (configuration not stated) | 54.5% (active)
6 | COc1ccc(C2C=C(c3ccccc3)Nc3nnnn32)cc1 (configuration not stated) | -3.3%
7 | O=C(Nc1ccc(N2CCN(c3ccc(O)cc3)CC2)cc1)Oc1ccccc1 | 50.7% (active)
8 | Cc1cccn2c(=O)c3cc(C(=O)N4CCN(c5ccccc5)CC4)n(C)c3nc12 | -18.3%
9 | COc1ccc(-c2cc(C(=O)N3CCN(c4ccccn4)CC3)c3ccccc3n2)cc1 | 32%
10 | CC1(C)COCN1S(=O)(=O)c1ccc(C(=O)Nc2nnc(-c3ccc(Cl)s3)o2)cc1 | 95.1% (active)
11 | C/C(=C\c1ccco1)C1C(C#N)=C(N)OC2=C1C(=O)CC(C)(C)C2 (configuration not stated) | -2%
12 | c1ccc(-c2ccc(-c3ccccn3)nn2)nc1 | 0.9%
13 | O=C(c1cc(F)c(F)cc1Cl)N1CCCCC1 | -3%
14 | COc1ccc(C2=NOC(C(=O)NCc3ccc(F)cc3)C2)cc1 (configuration not stated) | 63.5% (active)
15 | O=C(Nc1ccc(N2CCOCC2)cc1)Nc1ccc2nc(-c3ccco3)c(-c3ccco3)nc2c1 | 76.2% (active)
16 | C=C(C)CSc1nc2nc(C)cc(C)n2n1 | 9.4%
17 | CCC(C)NCC(O)COCc1ccc(Cl)cc1 (configuration not stated) | 9.9%
18 | CCCCCCCC(=O)OCC(=O)[C@@]1(O)CC[C@H]2[C@@H]3CCC4=CC(=O)CC[C@]4(C)[C@H]3[C@@H](O)C[C@@]21C | -1.9%
19 | CCOc1ccc(NC(=O)c2cccc(-n3cnnn3)c2)cc1 | 0.4%
20 | O=C(Nc1ccc2c(c1)OCO2)C1CC(c2ccccc2Cl)=NO1 (configuration not stated) | 5.2%
21 | CCN(CC)CCCNC(=O)C1CCN(C(=O)c2cc3sccc3n2Cc2ccc(F)cc2)CC1 | 20.7%
22 | COC(=O)c1ccccc1NC(=O)c1cc2sccc2n1C | 3.3%
23 | Cc1cc(=O)oc2cc(OCC(=O)N3CCc4ccccc4C3)ccc12 | -25.1%

Row | SMILES | cytotoxicity
24 | CCN1CCN(c2ncc3c(n2)CC(c2ccc(OC)c(OC)c2)CC3=O)CC1 (configuration not stated) | 7.7%
25 | CCOC(=O)C1CCN(C(=O)c2cc(S(=O)(=O)N3CCOCC3)c(Cl)cc2Cl)CC1 | 3.3%
26 | O=C(CCCSc1nc(-c2ccco2)cc(C(F)(F)F)n1)NCc1cccs1 | -4.3%
27 | COCC(=O)Nc1cc(OC)c(Cl)cc1OC | -1.4%
28 | CC(=O)Nc1c(O)n(C)c2ccccc12 | -20.2%
29 | CCOC(=O)c1[nH]c(C)c(C(=O)c2cc(F)ccc2F)c1C | 72.2% (active)
30 | CC(C)(C)c1ccc(C(O)CCCN2CCC(C(O)(c3ccccc3)c3ccccc3)CC2)cc1 (configuration not stated) | 118% (active)
31 | O=C(NCc1ccc2c(c1)OCO2)c1cccc(Cl)c1 | -4.3%
32 | CCOc1ccccc1NC(=O)CSc1nccn1-c1ccccc1 | -12.5%
33 | O=C(c1cc(-c2ccco2)on1)N1CCN(c2ccccc2)CC1 | 13.6%
34 | CCc1ccccc1NC(=O)C(CC)Sc1nc2cc3c(cc2c(=O)n1Cc1ccco1)OCO3 (configuration not stated) | 2.1%
35 | COc1ccc(Cl)cc1NC(=O)Cn1c(=O)n2nc(C)nc2c2ccccc21 | 7.2%
36 | Cc1nc2ccccc2c2oc(C(=O)NCc3ccccn3)cc12 | 4.5%
37 | O=C(O)c1cccc(S(=O)(=O)Nc2ccc3oc(=O)sc3c2)c1 | 1.3%
38 | CN1CCN(CCC(=O)N2c3ccccc3Sc3ccc(Cl)cc32)CC1 | 17.5%
39 | CCOC(=O)c1ccc(NC(=O)C23CCC(C)(C(=O)O2)C3(C)C)cc1 (configuration not stated) | -7.6%
40 | Clc1ccc(-n2nnnc2-c2ccccc2)cc1 | -17.1%
41 | CCOC(=O)C1=C(C)NC(SCC(=O)Nc2nc(C)cs2)=C(C#N)C1c1cccs1 (configuration not stated) | 78.9% (active)
42 | CCOc1ccc(N2CC(C(=O)Nc3ccccc3OC)CC2=O)cc1 (configuration not stated) | -2.5%
43 | c1ccc(-c2csc(Nc3cccnc3)n2)nc1 | 3.7%
44 | CCOc1ccccc1Nc1nc(N)nc(CSc2nncn2C)n1 | -1.9%
45 | CCn1c(SCC(=O)N2CCCCC2)nnc1-c1ccc(S(=O)(=O)N2CCN(C)CC2)cc1 | -22%
46 | COc1cccc(-c2nc(NC(C)C)c3ccccc3n2)c1O | 23.8%

Row | SMILES | cytotoxicity
47 | CCCSc1nc2c(cnn2-c2ccc(F)cc2)c(=O)[nH]1 | -9.3%
48 | COc1cc2oc(=O)c(Br)c(C)c2c(OC)c1OC | -8.6%
49 | CC(=O)C1=C(C)NC(SCC(=O)c2ccc(Cl)cc2Cl)=C(C#N)C1c1ccco1 (configuration not stated) | 40.9%
50 | [O-][N+]12CCN(CC1)c1ccccc12 | -14.6%
51 | O=C(OCC(=O)N1CCN(C(=O)COC(=O)c2ccncc2)CC1)c1ccncc1 | -7.9%
52 | N#Cc1nc(-c2ccc(OCc3ccccc3)cc2)oc1NCCN1CCOCC1 | -1%
53 | COc1ccccc1CN(Cc1ccco1)S(=O)(=O)c1ccc(-n2cnnn2)c(OC)c1 | 19.4%
54 | CCN1CCN(c2ccc(NC(=O)COc3ccccc3Cl)cc2)CC1 | -13.4%
55 | COc1ccc(-c2nnc(NC(=O)c3ccccc3C)o2)cc1 | 1.9%
56 | COc1ccc(C(=O)CSc2nnc(-c3ccccc3)o2)cc1 | -13.3%
57 | O=c1oc(-c2cccs2)nc2sc3c(c12)CCCCC3 | 52% (active)
58 | Cc1nc2sc3c(c2c(=O)o1)CCC3 | 4.8%
59 | COc1cccc(N2CCN(CC(=O)Nc3nnc(-c4ccccc4)s3)CC2)c1 | 21.2%
60 | COc1ccc(CNC(=O)CSc2nnc(C)s2)cc1 | -6.3%
61 | CC(Sc1nnc(Cn2c(=O)sc3ccccc32)n1C)c1ccccc1 (configuration not stated) | -13.8%
62 | N#CCCN(Cc1cccnc1)C(=O)c1ccc(S(=O)(=O)N2CCOCC2)cc1 | -11%
63 | CCNc1ccc2c(Cl)cc(=O)oc2c1 | -2%
64 | CC(C)c1nc(SCc2ccccn2)c2c(=O)n(C)c(=O)n(C)c2n1 | -2%
65 | CCN(CC)CCCN(Cc1cc2cc3c(cc2[nH]c1=O)OCCO3)C(=O)Nc1ccc(F)cc1 | 0.9%
66 | COc1ccc(NC(=O)c2cc(-c3ccccc3OC)on2)cc1 | 54.3% (active)
67 | CC1CC(=O)N(CC(=O)N2CCCC2)c2ccccc2S1 (configuration not stated) | -19.6%
68 | COCC(C)NC(=O)c1cc(-c2cccc(OC)c2)on1 (configuration not stated) | -3.6%
69 | COC(=O)CSC1=C(C#N)C(c2ccccc2)CC(=O)N1 (configuration not stated) | -10%

Row | SMILES | cytotoxicity
70 | CCN(CC)CCNC(=O)c1ccc2c(c1)ncn2C1CCCCC1 | 0.5%
71 | O=C(C1CC1)N1CCc2cc(Br)cc(S(=O)(=O)NCCN3CCOCC3)c21 | -14.7%
72 | COc1ccccc1N1CCN(c2ccc(-c3ccccc3)nn2)CC1 | 61.1% (active)
73 | Oc1cccc2ccc(Nc3ccccn3)nc12 | 119% (active)
74 | COc1cccc(Oc2cn[nH]c2-c2ccc(O)cc2O)c1 | 36%
75 | O=C(NC1CCCCC1)C(c1ccc(F)cc1)N(Cc1ccco1)C(=O)Cn1nnc2ccccc21 (configuration not stated) | -13.1%
76 | Cc1[nH]c2ccc(-c3nnc(SCC(=O)c4ccc(F)cc4)o3)cc2c1C | 1.7%
77 | CC(C)Cc1nc(N2CCCCC2)c(C#N)c2c1CCC2 | 11.9%
78 | O=C(COC(=O)CCC(=O)c1ccc2c(c1)OCCO2)NCc1ccc2c(c1)OCO2 | -8.4%
79 | O=C(c1c(Cl)nc2sccn12)N1CCN(c2cccc(Cl)c2)CC1 | 75% (active)
80 | CCN(CC)C(c1ccc(C)cc1)c1nnnn1C1CCCCC1 (configuration not stated) | -25.4%
81 | CCOc1ccc(NS(=O)(=O)c2ccc(SC)cc2)cc1 | 7.2%
82 | CCCCCSc1nc2c(cnn2-c2ccccc2)c(=O)[nH]1 | 57.7% (active)
83 | CC1CC(C)CN(C(=O)c2cn(C)c3ccc(S(=O)(=O)N(C)C)cc3c2=O)C1 (configuration not stated) | 0.8%
84 | CCn1c2ccccc2c2nnc(SCCCn3c(=O)[nH]c4ccccc43)nc21 | -2.7%
85 | CCOc1ccc(-c2nnn(CC(=O)Nc3cc(OC)ccc3OC)n2)cc1OCC | 69.5% (active)
86 | CCOC(=O)c1oc2cc(O)c(CC)cc2c(=O)c1-c1ccc2c(c1)OCCO2 | 0.2%
87 | CCOc1ccc2nc(C)cc(C(=O)O)c2c1 | 33.6%
88 | CC(C)c1ccc(OC(=O)NCCO)cc1 | -0.9%
89 | O=C(Nc1ccc(C(F)(F)F)cc1Cl)c1ccc(Cn2cc(Br)cn2)o1 | 63.2% (active)
90 | N=c1cc(C2(O)CCCCC2)n2c(nc3ccccc32)s1 | 51.1% (active)
91 | COc1cc(S(=O)(=O)Nc2cccnc2)ccc1F | -3.6%
92 | O=C(NCc1ccccn1)c1ccc(=O)oc1 | 0.8%

Row | SMILES | cytotoxicity
93 | CCCc1nc2sc3c(c2c(=O)n1N)CCC3 | 3%
94 | C=CCn1c(N)c(C(=O)OCCC)c2nc3ccccc3nc21 | 5.2%
95 | c1ccc2[nH]c(CSc3nnc(-c4ccncc4)o3)nc2c1 | 3.2%
96 | Cc1ccc(NC(=O)CSC2=C(C#N)C(c3ccco3)C3=C(CC(C)(C)CC3=O)N2)cc1 (configuration not stated) | 57.2% (active)
97 | CCOC(=O)C(C)Oc1cccc2c(=O)n(CC(=O)N3CCN(C(=O)OCC)CC3)ccc12 (configuration not stated) | -8.4%
98 | Cc1cc(C)n(-c2cccc3cccnc23)n1 | -7%
99 | CN(C)CCCNC(=O)Cc1ccc(Br)cc1 | -3.8%
100 | O=C1CC(c2cccc(Cl)c2)Cc2nc(N3CCOCC3)ncc21 (configuration not stated) | -14.6%
101 | O=C(O)C1C2C=CC(C2)C1C(=O)Nc1ccc(C(=O)N2CCCCC2)c(Cl)c1 (configuration not stated) | -20.1%
102 | O=C(NCc1ccc(Cl)c(Cl)c1)c1ccco1 | -4.6%
103 | O=C(Nc1ccc(Nc2ccccc2)cc1)c1ccc(Br)o1 | 76.8% (active)
104 | O=C(O)C1C2C=CC(C2)C1C(=O)NCc1ccoc1 (configuration not stated) | -8.3%
105 | COc1ccccc1NC(=O)N(Cc1ccco1)Cc1cc2cc(C)cc(C)c2[nH]c1=O | 59.5% (active)
106 | Cc1cc(C)n(-c2ccc(C(=O)Nc3ccccc3N3CCOCC3)cc2)n1 | -4.1%
107 | COc1ccccc1NC(=O)c1cc(S(=O)(=O)N2CCC3(CC2)OCCO3)ccc1F | 4.8%
108 | COc1ccc(C)cc1S(=O)(=O)N(CC(=O)N1CCOCC1)Cc1ccccc1 | -1.7%
109 | N#CC1=C2SCN(Cc3ccccc3)CN2C(=O)CC1c1cccs1 (configuration not stated) | -17.2%
110 | Cc1cc(C)nc(SCC(=O)c2ccc(O)cc2O)n1 | -21%
111 | C=CCn1c(SCC(=O)O)nnc1-c1cccc(Cl)c1 | 5.9%
112 | CCCCN(CC)S(=O)(=O)c1ccc(C(=O)Nc2nnc(-c3cccs3)o2)cc1 | 49%
